Here are results for 41 compounds from the supplement of paper PMC7866885, “A novel bicyclic 2,4-diaminopyrimidine inhibitor of Streptococcus suis dihydrofolate reductase” (PeerJ, 2021).

± gives the standard deviation.

The subject of one experiment is Streptococcus suis HE06. Kind of experiment: percent growth relative to DMSO control; higher = less growth inhibition. The note with it: 10 µM; incubation time 18 h. Here is the method:
(§1)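 CLSI broth microdilution: 5x10^4 CFU of Streptococcus suis (strain P1/7 or HE06) incubated with 10 µM Pathogen Box compound in cation-adjusted Mueller Hinton broth, 37 °C, 5% CO2, 18 h. Growth read as OD600 and expressed as percent of the DMSO-treated control (100%); mean ± SD of three independent experiments.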

A further experiment deals with Streptococcus suis P1/7. The description is as above. The note with it: 10 µM; incubation time 18 h. Here is the method:
as §1

Consider `CCOc1ccc(OCC(=O)Nc2cc(C)cc(C)c2)cc1`, for which the percent growth was 96.3 ± 4.6% in the experiment on Streptococcus suis HE06 and 94.3 ± 16% in the experiment on Streptococcus suis P1/7.

As to `c1ccc2c(c1)CN(CC1CC1)CC1(CCN(Cc3c[nH]c4cnccc34)CC1)O2`, the values for the percent growth in the experiment with Streptococcus suis HE06 and with Streptococcus suis P1/7 were 85.1 ± 15% and 91.8 ± 5.5%, respectively.

Turning to `CS(=O)(=O)N1CCC(Cn2nc(Cc3cccc4ccccc34)c3c(N)ncnc32)CC1`, the results for the percent growth in the experiment on Streptococcus suis HE06 and with Streptococcus suis P1/7 were 91.3 ± 29% and 65.7 ± 20%, respectively.

For `CCOc1ccc(-c2nc(CNCCc3ccc(F)cc3)cs2)cc1`, the percent growth stood at 97.3 ± 4.6% in the experiment on Streptococcus suis HE06 and 29.5 ± 51% with Streptococcus suis P1/7.

As to `CCN(CC)S(=O)(=O)c1ccc(C(=O)Nc2cc(C)nn2-c2nc(C)c(C)c(=O)[nH]2)cc1`, the percent growth in the experiment with Streptococcus suis HE06 was 0.274 ± 0.47%; with Streptococcus suis P1/7, 3.31 ± 3.3%.

Regarding `CC(C)(C)OC(=O)N1CCN(c2cc(-c3ccc(Oc4ccccc4)cc3)n[nH]2)CC1`, the percent growth came to 89.6 ± 5.8% in the experiment with Streptococcus suis HE06 and 28.7 ± 42% with Streptococcus suis P1/7.

With `c1ccc(Oc2ccc(-c3cc(C4CCOCC4)[nH]n3)cc2)cc1`, the percent growth amounted to 59.7 ± 17% with Streptococcus suis HE06 and 49.6 ± 19% in the experiment on Streptococcus suis P1/7.

Turning to `O=C(Nc1ccc2c(c1)B(O)OC2)c1ccccc1C(F)(F)F`, the percent growth was 88.2 ± 15% in the experiment with Streptococcus suis HE06 and 88 ± 14% in the experiment on Streptococcus suis P1/7.

With `N=C(N)Nc1ccc(-c2ccc(-c3ccc(NC(=N)N)cc3Cl)o2)c(Cl)c1`, the percent growth in the experiment with Streptococcus suis HE06 was 22.2 ± 37%; in the experiment with Streptococcus suis P1/7, 23.2 ± 34%.

As to `NC(=O)c1cc(-c2ccsc2)ccc1OCCOc1ccccc1`, the percent growth was determined as 118 ± 40% in the experiment with Streptococcus suis HE06 and 120 ± 58% in the experiment with Streptococcus suis P1/7.

On to `Cc1ccc2nc(Cl)c(CNCc3cccs3)cc2c1`, for which the figures for the percent growth in the experiment on Streptococcus suis HE06 and in the experiment with Streptococcus suis P1/7 were 93.6 ± 9.5% and 100 ± 21%, respectively.

Take `Cc1ccc(Oc2ccc(NC(=O)CNc3ccccc3N3CCCC3=O)cc2)cc1`: the percent growth amounted to 86.9 ± 11% in the experiment on Streptococcus suis HE06 and 104 ± 14% in the experiment on Streptococcus suis P1/7.

Consider `O=C(c1[nH]nc2c1CCCC2)N1CCN(Cc2ccc3c(c2)OCO3)CC1`, for which the percent growth in the experiment on Streptococcus suis HE06 was determined as 81.9 ± 4.7%; with Streptococcus suis P1/7 it was 99.9 ± 45%.

Take `COc1ccccc1C(C)NCC(=O)Nc1cc(C(F)(F)F)ccc1Cl` (configuration not stated): the percent growth in the experiment with Streptococcus suis HE06 came to 86.8 ± 5.4%; in the experiment on Streptococcus suis P1/7, 112 ± 23%.

As to `Cc1noc(C)c1C(=O)N1CCCC(c2[nH]c3c(C)cccc3c2-c2ccncc2)C1` (configuration not stated), the values for the percent growth in the experiment on Streptococcus suis HE06 and in the experiment with Streptococcus suis P1/7 were 90.2 ± 6.2% and 90.5 ± 20%, respectively.

On to `CC(C)n1ncc2c(C(=O)NCC(c3cccs3)N3CCOCC3)cc(-c3ccccc3)nc21` (configuration not stated), for which the values for the percent growth in the experiment with Streptococcus suis HE06 and in the experiment with Streptococcus suis P1/7 were 89.9 ± 4.6% and 106 ± 36%, respectively.

In the case of `COc1cccc(CC(=O)N2CCC(n3c(C)nc4ccc(F)cc43)CC2)c1`, the results for the percent growth with Streptococcus suis HE06 and with Streptococcus suis P1/7 were 104 ± 52% and 65.2 ± 15%, respectively.

Regarding `CC(C)(C)CN1C(=O)C(c2ccccc2)(c2ccccc2)N=C1N`, the percent growth with Streptococcus suis HE06 was 46.1 ± 39%; with Streptococcus suis P1/7, 49.6 ± 44%.

For `Nc1ncnc2c1c(Cc1cccc3ccccc13)nn2CC1CCNCC1`, the percent growth in the experiment on Streptococcus suis HE06 was 105 ± 44%; in the experiment on Streptococcus suis P1/7, 75 ± 5.4%.

Turning to `COc1cc(OC)cc(C(=O)NCC2Cc3cc(Cl)cc(-c4ccncc4)c3O2)c1` (configuration not stated), the percent growth was 90 ± 28% with Streptococcus suis HE06 and 65.4 ± 25% in the experiment with Streptococcus suis P1/7.

On to `O=C(Nc1ccc(F)c(-c2nc3cc(-c4ccccc4)cnc3[nH]2)c1)N1CCCC1`, for which the figures for the percent growth in the experiment with Streptococcus suis HE06 and in the experiment on Streptococcus suis P1/7 were 99.7 ± 36% and 83.7 ± 5.5%, respectively.

With `CC(C)N=c1cc2n(-c3ccc(Cl)cc3)c3ccccc3nc-2cc1Nc1ccc(Cl)cc1`, the percent growth with Streptococcus suis HE06 is 29.6 ± 51%; in the experiment on Streptococcus suis P1/7 it was 48.2 ± 42%.

Turning to `OC[C@H]1O[C@@H](n2c3ccc(Cl)cc3c3c(-c4cc5ccccc5o4)ncnc32)C(O)[C@H]1O` (some centres not stated), the percent growth came to 93 ± 20% in the experiment with Streptococcus suis HE06 and 74.8 ± 13% in the experiment with Streptococcus suis P1/7.

Consider `CC(C)(C)n1nc(Cc2cccc3ccccc23)c2c(N)ncnc21`, for which the figures for the percent growth in the experiment on Streptococcus suis HE06 and in the experiment on Streptococcus suis P1/7 were 90.1 ± 3.1% and 87.7 ± 16%, respectively.

`Cc1cc(Cl)c(S(=O)(=O)N2CCCC2)cc1OCC(=O)NC1CCCCC1`: the percent growth turned out to be 87.7 ± 22% in the experiment on Streptococcus suis HE06 and 63.6 ± 18% in the experiment on Streptococcus suis P1/7.

With `CC1CCCN(C(=O)C(C)Nc2cc(Cl)ccc2N2CCOCC2)C1` (configuration not stated), the percent growth turned out to be 92 ± 11% with Streptococcus suis HE06 and 94.4 ± 32% in the experiment with Streptococcus suis P1/7.

With `O=C(Nc1c(O)cccc1-c1nc2c(C(=O)O)cccc2o1)c1cc(-c2ccccc2)on1`, the percent growth in the experiment on Streptococcus suis HE06 came out at 61.5 ± 26%; with Streptococcus suis P1/7, 11.1 ± 6.9%.

Take `O=S(=O)(c1ccc(Cl)cc1)N1CCN(C(=S)NCc2ccco2)CC1`: the percent growth was found to be 93.7 ± 22% with Streptococcus suis HE06 and 92.6 ± 17% with Streptococcus suis P1/7.

In the case of `Nc1nccc2ccc(-c3ccc4nccn4c3)cc12`, the percent growth amounted to 85.8 ± 25% with Streptococcus suis HE06 and 61.4 ± 20% in the experiment with Streptococcus suis P1/7.

In the case of `Cc1[nH]c2cc(F)cc(F)c2c(=O)c1-c1ccc(Oc2ccc(OC(F)(F)F)cc2)cc1`, the values for the percent growth in the experiment with Streptococcus suis HE06 and in the experiment on Streptococcus suis P1/7 were 96.3 ± 3.2% and 88.9 ± 18%, respectively.

As to `O=C(NCCc1ccn(-c2ccccc2)n1)C1CCCCC1`, the values for the percent growth in the experiment with Streptococcus suis HE06 and with Streptococcus suis P1/7 were 97.3 ± 2.1% and 95 ± 23%, respectively.

In the case of `N#Cc1nc(-c2ccccc2F)oc1NCCc1ccccc1`, the percent growth came to 113 ± 30% in the experiment with Streptococcus suis HE06 and 98.7 ± 25% in the experiment on Streptococcus suis P1/7.

Turning to `CNc1nnc(Sc2cnn(-c3ccccc3)c(=O)c2Cl)s1`, the percent growth in the experiment with Streptococcus suis HE06 came to 81.9 ± 1.8%; in the experiment with Streptococcus suis P1/7, 110 ± 52%.

For `CCC(NC(=O)c1ccccc1NC(=O)c1ccc(C)cc1)C(=O)OC` (configuration not stated), the results for the percent growth in the experiment on Streptococcus suis HE06 and in the experiment on Streptococcus suis P1/7 were 92 ± 4.7% and 78.1 ± 18%, respectively.

In the case of `CCc1ccc(C(NCc2nc(N)nc(N(C)C)n2)C(C)C)cc1` (configuration not stated), the percent growth in the experiment on Streptococcus suis HE06 came out at 12.8 ± 16%; in the experiment with Streptococcus suis P1/7 it was 4.17 ± 0.94%.

For `COc1cccc(OCC(=O)c2ccc(Br)cc2)c1`, the figures for the percent growth in the experiment on Streptococcus suis HE06 and in the experiment on Streptococcus suis P1/7 were 57.7 ± 50% and 81.9 ± 9.6%, respectively.

For the compound `CN1CCN(S(=O)(=O)c2ccc(-c3ccc4c(Nc5ccc6nn[nH]c6c5)ccnc4c3)cc2)CC1`, the percent growth with Streptococcus suis HE06 came out at 103 ± 42%; in the experiment on Streptococcus suis P1/7 it was 63 ± 23%.

Consider `O=C(N[C@H](Cc1ccccc1)C(=O)Nc1ccccc1N1CCOCC1)c1cccs1`, for which the percent growth in the experiment on Streptococcus suis HE06 was found to be 92.7 ± 9.4%; with Streptococcus suis P1/7, 85.8 ± 16%.

With `CCOC(=O)c1cc(-c2csc(Nc3c(C)cc(C)cc3C)n2)on1`, the percent growth is 91.3 ± 6% in the experiment with Streptococcus suis HE06 and 108 ± 60% in the experiment with Streptococcus suis P1/7.

Turning to `Cc1cc(C)nc(-n2nc(C)cc2Nc2ccccc2)n1`, the percent growth in the experiment with Streptococcus suis HE06 was determined as 0.964 ± 1.7%; in the experiment on Streptococcus suis P1/7, 0.0724 ± 0.12%.

As for `CC(C)(C)n1nc(-c2ccccc2)c2c(N)ncnc21`, the percent growth in the experiment on Streptococcus suis HE06 turned out to be 79.7 ± 12%; in the experiment on Streptococcus suis P1/7, 84.5 ± 20%.
